Experimental findings from paper PMC4552634, “A New Set of Chemical Starting Points with Plasmodium falciparum Transmission-Blocking Potential for Antimalarial Drug Discovery” (PLoS ONE, 2015) are described below.

By % Inhibition is commonly meant the change of the read-out against control, counted positive when it falls.

Structures are written as SMILES. The campaign covered roughly 13,000 compounds. About 3,200 (25%) showed an effect of 50% or more. This is one part of the list.

The subject of the assay is P. falciparum stage V gametocytes. Set-up: BacTiter-Glo ATP luminescence viability of purified stage V gametocytes in 384-well plates, per cent inhibition versus DMSO. As to conditions: 48 h, 5 µM; inhibitor.
`COc1cc(Cc2cnc(N)nc2N)cc(OCCn2ccccc2=O)c1OC` [TCMDC-137347]: the “% Inhibition” value is -6.593%.

On to `CN(C)c1ccc(C=CC(=O)NC(=O)c2ccccc2O)cc1` [TCMDC-125391], for which the “% Inhibition” value is listed as 21.33%.

Consider `CCCCCCOc1ccc(C(N)=NCc2ccccc2)c2c1CCCC2` [TCMDC-131554], for which the “% Inhibition” value is reported as 15.01%.

On to `COc1ccc2ncc(C#N)c(CCN3C[C@H](CNCc4ccccc4)[C@H](O)C3)c2n1` [TCMDC-136369], for which the “% Inhibition” value is given as 48.08%.

With `CCCCNCc1ccc(-c2nc(CN(Cc3ccc(Cl)c(Cl)c3)S(=O)(=O)c3ccc(NC(C)=O)cc3)cs2)cc1` [TCMDC-141597], the “% Inhibition” value turned out to be 93.87%.

With `COc1ccc(Cl)cc1N1CCN(CCCNC(=O)c2ccc(-c3nc4cc(Cl)c(F)cc4[nH]3)c(F)c2)CC1` [TCMDC-140098], the “% Inhibition” value is listed as -15.17%.

In the case of `CN1CCN(CC(=O)Nc2cccc(-c3cccc(-c4nc5ccc(C(F)(F)F)cc5[nH]4)c3)c2)CC1` [TCMDC-136980], the “% Inhibition” value is reported as 78.77%.

Turning to `COc1cc2nc(N3CCC(CNC(=O)c4ccc(-c5ccc(C(=O)N(C)C)cc5C)cc4)CC3)nc(N3CCN(C)CC3)c2cc1OC` [TCMDC-138724], the “% Inhibition” value is 15.4%.

Consider `Cc1noc(C)c1-c1ccc2c(Nc3ccccc3C(C)(C)C)c(C(=O)NC3CCCC3)cnc2c1.Cl` [TCMDC-136365], for which the “% Inhibition” value is -46.26%.

Turning to `O=C(/C=C/c1ccc(Cl)c(Cl)c1)NCCCCCN1CCC(CCNC(=O)/C=C/c2cc(C(F)(F)F)ccc2F)CC1` [TCMDC-140005], the “% Inhibition” value is recorded as -14.45%.

Take `COc1ccc(-c2cccc(NC(=O)c3ccc(Cl)cc3)c2)cc1CN(C)CCN(C)C` [TCMDC-132605]: the “% Inhibition” value came out at -10.06%.

As to `Cc1cccc2nc(-c3cccc(-c4ccc(C(=O)NCc5nccn5C)cc4)c3)[nH]c12` [TCMDC-132356], the “% Inhibition” value is 7.308%.

With `COc1ccc(C2C(C(=O)Nc3ccc(C)cc3Br)c3ccccc3C(=O)N2C)cc1` (stereo not drawn) [TCMDC-123597], the “% Inhibition” value is -11.57%.

As to `COc1cccc(C2CCCN(CCCCNC(=O)c3ccc(NC(=O)c4ccc(Cl)cc4)cc3)C2)c1` (stereo not shown) [TCMDC-138283], the “% Inhibition” value is on record as 16.5%.

Consider `CCCNCc1ccc(-c2ccc(CN(Cc3ccc4c(c3)OCO4)C(=O)[C@H]3CCCO3)cc2)nc1` [TCMDC-141531], for which the “% Inhibition” value is 105.6%.

Turning to `CCNc1cc(C(=O)N[C@@H](Cc2ccccc2)[C@H](O)CNCc2cc(C#N)ccc2OC)cc(N2CCCC2=O)c1` [TCMDC-141684], the “% Inhibition” value was 32.6%.

In the case of `FC(F)(F)COc1c(CNCCCCCCNCc2ccc3ccccc3c2OCC(F)(F)F)ccc2ccccc12` [TCMDC-137833], the “% Inhibition” value turned out to be 67.85%.

Regarding `Cn1ccnc1CNC(=O)c1ccc(-c2ccc(-c3nc4cc(C(F)(F)F)ccc4[nH]3)s2)cc1` [TCMDC-132353], the “% Inhibition” value was 3.481%.

As to `O=C(CCNc1ccnc(NCCc2ccc(F)cc2)n1)Nc1ccccc1` [TCMDC-134824], the “% Inhibition” value stood at 63.53%.

For `CC(C)N1CCC(N(Cc2ccc(-c3ccc(Cl)cc3)cc2)C(=O)Cn2c(CCc3cccc(F)c3F)cc(=O)c3ccccc32)CC1` [TCMDC-141363], the “% Inhibition” value worked out at 102.7%.

Turning to `CN(CC1CCC(NC(=O)/C=C/c2ccc(Cl)c(Cl)c2)CC1)C1CCC(c2c[nH]c3ccccc23)CC1` (stereo not drawn) [TCMDC-140213], the “% Inhibition” value was -15.26%.

Take `CC(N)(Cc1ccc(O)cc1)c1nn[nH]n1` (stereo not shown) [TCMDC-131387]: the “% Inhibition” value was -7.705%.

As for `O=C(O)C(F)(F)F.c1ccc(-c2ccc(CNCc3ccc(-c4cccc(-c5nc6ccccc6[nH]5)c4)cc3)s2)nc1` [TCMDC-132571], the “% Inhibition” value turned out to be 17.42%.

With `CC(OC(=O)c1ccc(C(=O)NCC2CC2)cc1)C(C)(C)C` (stereo not shown) [TCMDC-138180], the “% Inhibition” value is given as 11.69%.

`Cn1nc(-c2ccccc2F)c2cc(C(=O)Nc3cccnc3)sc21` [TCMDC-123581]: the “% Inhibition” value is -8.367%.

Turning to `COc1ccccc1CCNc1nc(C)cc(N[C@@H](CC(C)C)C(=O)NCc2cccs2)n1` [TCMDC-134806], the “% Inhibition” value is listed as 64.45%.

`CN1CCN(CCCN(Cc2cccc(-c3cccc(CNC4CCCC4)c3)c2)C(=O)/C=C/c2ccccc2)CC1` [TCMDC-140543]: the “% Inhibition” value is recorded as 105.2%.

As for `COc1cc(C(=O)NC2CC(C)(C)NC(C)(C)C2)ccc1-c1cc2cc(Cl)c(Cl)cc2[nH]1` [TCMDC-139693], the “% Inhibition” value is recorded as -5.047%.

On to `Cc1[nH]c(C)c(-c2ccc(OCc3ccc(F)cc3)nc2)c(=O)c1Br` [TCMDC-135657], for which the “% Inhibition” value is on record as 60.6%.

As to `Brc1ccccc1CNc1ccnc(NCCn2ccnc2)n1` [TCMDC-134666], the “% Inhibition” value turned out to be 85.3%.

With `Cn1cncc1-c1ccc2ncnc(Nc3ccc(OCc4ccccc4)cc3)c2c1` [TCMDC-137504], the “% Inhibition” value is recorded as -32.31%.

On to `CCn1ccc2c(N3CCCC3=O)cc(C(=O)N[C@@H](Cc3ccccc3)[C@H](O)CNCc3cccc(OC)c3)cc21` [TCMDC-134129], for which the “% Inhibition” value came out at 8.959%.

With `O=C(Nc1ccc(-c2cccc(-c3nc4ccc(C(F)(F)F)cc4[nH]3)c2)cc1)Nc1ccc(Cl)c(Cl)c1` [TCMDC-133278], the “% Inhibition” value turned out to be -24.62%.

On to `Cc1nnsc1C(=O)Nc1cccc(-c2ccc(-c3nc4ccccc4[nH]3)cc2)c1` [TCMDC-137083], for which the “% Inhibition” value is given as 11.59%.

As for `CC1CN(c2ccc3occ(C(=O)Nc4ccc(-c5ccncc5)c(Cl)c4)c3c2)CC(C)N1C` (stereo not shown) [TCMDC-141360], the “% Inhibition” value was 38.63%.

Regarding `CCCC(=O)Nc1ccc(OCCCCN(CC(C)(C)C)c2ccc(C#N)c(C(F)(F)F)c2)cc1` [TCMDC-132784], the “% Inhibition” value is given as -2.311%.

As for `COc1c(OC)c(OC)c2ccccc2c1CNCCCCCCNCc1c(OC)c(OC)c(OC)c2ccccc12` [TCMDC-137827], the “% Inhibition” value was 106%.

For `O=C(/C=C/c1ccc(Cl)c(Cl)c1)N1CCC(CCN2CCC(c3nc4ccc(O)cc4[nH]3)CC2)CC1` [TCMDC-140127], the “% Inhibition” value amounted to -21.57%.

In the case of `CN(CCc1ccccn1)c1cccc2c1nc(-c1cccnc1)n2CCNCc1ccccc1` [TCMDC-133439], the “% Inhibition” value stood at -10.58%.

For the compound `CC(C)(C)c1ccc(NC(=O)c2ccc(CN3CCCN(Cc4cccc(F)c4)CC3)cc2)cc1` [TCMDC-136431], the “% Inhibition” value is -15.47%.

Regarding `Cc1nn(-c2ccccc2)nc1C(=O)N(Cc1ccc(-c2ccc(CNCCc3ccc(S(C)(=O)=O)cc3)cn2)cc1)C(C)CN(C)C` (stereo not shown) [TCMDC-141524], the “% Inhibition” value is given as 25.84%.

For `O=C(/C=C/c1ccc(Cl)c(Cl)c1)NCCCCCCN1CCN(C(=O)Nc2cccc(Cl)c2)CC1` [TCMDC-135831], the “% Inhibition” value is -35.92%.

`CC(C)C(=O)ONC1=NC(C)(C)N(OCCCOc2cc(Cl)c(Cl)cc2Cl)C(NOC(=O)C(C)C)=N1` [TCMDC-131788]: the “% Inhibition” value was determined as -4.555%.

With `Fc1ccc(CNc2nc(-c3ccc(F)c(C(F)(F)F)c3)n(-c3cccc(C(F)(F)F)c3)n2)cc1` [TCMDC-133543], the “% Inhibition” value turned out to be -1.205%.

In the case of `COc1c(C2CCN(CCCCNC(=O)c3cc(-c4ccc(C#N)cc4)n[nH]3)CC2)ccc2c1CCCC2` [TCMDC-134659], the “% Inhibition” value is on record as -32.94%.

As to `CCCc1cc(Cc2cnc(N)nc2N)cc(CCC)c1OCCCCC(=O)O` [TCMDC-137293], the “% Inhibition” value was -0.4294%.

Turning to `C[C@@H](COc1ccc(-c2ccccc2)cc1)CON1C(N)=NC(N)=NC1(C)C` [TCMDC-124029], the “% Inhibition” value worked out at 25.59%.

Regarding `CCN(CC)CCOc1ccc(NC(=O)c2oc3ccccc3c2C=Cc2ccccc2)cc1` [TCMDC-132102], the “% Inhibition” value is 24.22%.

For the compound `CC(Cc1ccc(OCc2ccccc2)cc1)Nc1nc2ccccc2c(=O)[nH]1` (stereo not shown) [TCMDC-131532], the “% Inhibition” value was found to be -11.7%.

`Cc1cccc2[nH]c(-c3cccc(-c4cccc(CN5CCCC5CN)c4)c3)nc12` (stereo not shown) [TCMDC-132989]: the “% Inhibition” value is 49.36%.

As for `COc1ccc2c(CCNc3nc(SC)ncc3C(=O)NCCc3ccc(F)cc3)c[nH]c2c1` [TCMDC-136796], the “% Inhibition” value came out at 55%.

For `Cc1ccc(Nc2nc(C)cc(NCc3ccc(-n4ccnc4)cc3)n2)cc1` [TCMDC-133454], the “% Inhibition” value is listed as 13.72%.

Take `OC(c1ccccc1)C1CN(Cc2ccccc2)CCC1(O)c1ccccc1` (stereo not shown) [TCMDC-125518]: the “% Inhibition” value came to -9.589%.

Turning to `CCCCCCC(N)c1ccc(OCCCOc2ccc(C(N)CCCCCC)cc2)cc1` (stereo not shown) [TCMDC-137621], the “% Inhibition” value was 121.4%.

Take `COc1cc(C(=O)NCc2nn(CCN3CCC(N4CCCC4)CC3)cc2-c2ccc(Cl)c(Cl)c2)cc(OC)c1OC` [TCMDC-141966]: the “% Inhibition” value is reported as 24.89%.

Turning to `CCCCC(=O)Nc1ccc(Nc2nc(C)cc(N3CCCC3)n2)cc1` [TCMDC-124717], the “% Inhibition” value was 46.79%.

For the compound `COCCNCc1ccc(-c2ccc(CN(C(=O)Nc3ccccc3)C3CCN(Cc4ccccc4)CC3)cc2)cc1` [TCMDC-140600], the “% Inhibition” value is listed as 51.26%.

In the case of `Cc1cc2nc(-c3ccc(OCC(=O)NCc4ccc(C(C)(C)C)cc4)cc3)[nH]c2cc1C` [TCMDC-140440], the “% Inhibition” value is listed as 63.48%.

Take `CC(C)n1c(C(C)(C)C)cc2c3c(N)nc(N)nc3ccc21` [TCMDC-137311]: the “% Inhibition” value was 32.82%.

As to `Cc1noc(C)c1-c1ccc(C(=C2CCCCCC2)c2ccc(O)cc2)cc1` [TCMDC-135873], the “% Inhibition” value was -11.65%.

On to `O=C(Nc1cccc(CN2CCCN(Cc3ccc(O)cc3)CC2)c1)c1cc(F)cc(F)c1` [TCMDC-141881], for which the “% Inhibition” value is listed as 2.179%.

On to `Cc1[nH]c(C)c(-c2ccc(C#Cc3ccc(F)cc3F)cc2)c(=O)c1Br` [TCMDC-134692], for which the “% Inhibition” value is 64.24%.

`CC[C@H]1CN2CCc3c([nH]c4ccccc34)[C@@H]2C[C@@H]1CC1c2cc(OC)c(OC)cc2CCN1C` (stereo partly shown) [TCMDC-142011]: the “% Inhibition” value is -85.21%.

`O=C(Nc1ccc(-c2cccc(-c3nc4ccccc4[nH]3)c2)cc1)c1cnn2cccnc12` [TCMDC-136863]: the “% Inhibition” value stood at -40.98%.

As for `CCCCn1c(Sc2ccc(C#N)c([N+](=O)[O-])c2)nnc1-c1cc(OC)cc(OC)c1` [TCMDC-135578], the “% Inhibition” value is given as 32.96%.

In the case of `N#Cc1ccc(NC(=NC2CCN(Cc3ccccc3)CC2)Nc2ccccc2Cl)c(O)c1` [TCMDC-140256], the “% Inhibition” value is -5.798%.

For `CC(C)Cc1ccc(N2CCN(CCCCNC(=O)c3ccc(NC(=O)c4ccc(Cl)c(Cl)c4)cc3)CC2)cc1` [TCMDC-138251], the “% Inhibition” value is given as -11.88%.

Turning to `Cc1ccc(C2CCN(CCCCNC(=O)c3ccc(NC(=O)c4ccc(Cl)cc4)cc3)CC2)c(C)c1` [TCMDC-138354], the “% Inhibition” value is 9.967%.

Turning to `CN(C)CCOc1cc(O)c2c(c1)OC(C)(C)C=C2c1cccs1` [TCMDC-131331], the “% Inhibition” value is recorded as -14.82%.

For the compound `CN1CCC(C(=O)N(Cc2ccc(-c3ccc(CNCCc4ccc(S(C)(=O)=O)cc4)cn3)cc2)C2CCN(Cc3ccccc3)CC2)CC1` [TCMDC-141506], the “% Inhibition” value turned out to be 104.7%.

Regarding `CCC(=O)c1cc(C(=O)NCCc2cccc(OC)c2)ccc1OC` [TCMDC-140139], the “% Inhibition” value is recorded as 9.268%.

For the compound `O=C(Nc1ccc(OC2CCN(Cc3ccc(F)cc3)C2)c(Cl)c1)c1cccs1` (stereo not drawn) [TCMDC-133757], the “% Inhibition” value worked out at 50.68%.

Consider `CC(C)(C)c1ccc2oc(=O)n(C3CCN(C(=O)c4ccc([N+](=O)[O-])o4)CC3)c2c1` [TCMDC-124798], for which the “% Inhibition” value was determined as 106.6%.
